Laboratory results: PubChem BioAssay (NCI)
This is part of a sample that, as a whole, favours compounds with a hit. Of some 79,000 tested, about 15% had one in any assay. Calls of active or inactive are those of the source. Rule as the data show it: active = growth inhibition above about 70%; inactive = the rest.

Assays:
[1] = NCI Yeast Anticancer Drug Screen. Data for the rad50 strain (AID 155);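 also: 0% = growth of vehicle-only cultures of the same strain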; conditions: S. cerevisiae rad50 strain growth inhibition, active compounds read high
In short: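 Growth of the mutant yeast was measured after compound exposure and referenced to vehicle-treated cultures.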

[2] = NCI Yeast Anticancer Drug Screen. Data for the mec2-1 strain (AID 157); conditions: S. cerevisiae mec2-1 strain, active compounds read high
In short: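 Compounds were applied to mec2-1 yeast cells. Their growth was then compared with that of vehicle-treated cultures to give growth inhibition.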

[3] = NCI Yeast Anticancer Drug Screen. Data for the sgs1 mgt1 strain (AID 161);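 also: 0% = growth of cultures given vehicle only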; conditions: S. cerevisiae sgs1 mgt1 strain, active compounds read high
In short: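 Percent growth inhibition was derived by comparing compound-exposed mutant yeast with vehicle-exposed cultures. The strain carries alterations in DNA damage repair.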

[4] = NCI Yeast Anticancer Drug Screen. Data for the cln2 rad14 strain (AID 165);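 also: 0% = growth equal to vehicle treated cultures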; conditions: S. cerevisiae cln2 rad14 strain, active compounds read high
In short: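 Strain: cln2 rad14 yeast, altered in cell cycle control and DNA damage repair. Read-out: growth inhibition vs vehicle.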

[5] = NCI Yeast Anticancer Drug Screen. Data for the bub3 strain (AID 167); conditions: S. cerevisiae bub3 mutant strain, active compounds read high
In short: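 Whole-cell yeast assay. The mutant strain was incubated with compounds, and growth inhibition was determined by comparison with vehicle-treated cells.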

[6] = NCI Yeast Anticancer Drug Screen. Data for the mlh1 rad18 strain (AID 175); conditions: S. cerevisiae mlh1 rad18 strain growth inhibition, active compounds read high
In short: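 A repair-deficient yeast strain is exposed to test compound, and growth is scored relative to vehicle-treated controls.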

[7] = at 5.0 µM (retest, dose inferred, filed as 0.5)
[8] = at 50.0 µM (retest, dose inferred, filed as 5.0)

Measured: growth inhibition

COc1cccc2c1S(=O)(=O)C(c1ccccc1)=CC2=O
inactive: [1]; [7] 45% | [2]; [7] 48% | [3]; [7] 55% | [4]; [7] 12% | [5]; [7] 58% | [6]; [7] 69%
active: [1]; [8] 99% | [1]; at 50.0 µM 99.5% | [2]; [8] 99% | [2]; at 50.0 µM 99.2% | [3]; [8] 99% | [3]; at 50.0 µM 99.4% | [4]; [8] 98% | [4]; at 50.0 µM 98.7% | [5]; [8] 97% | [5]; at 50.0 µM 99.7% | [6]; [8] 99% | [6]; at 50.0 µM 99.5%

ON=C1Cc2ccccc2-c2ccccc2C1
inactive: [1]; [7] 2% | [1]; [8] 1% | [1]; at 50.0 µM -23% | [2]; [7] 2% | [2]; [8] 5% | [2]; at 50.0 µM -11.1% | [3]; [7] 8% | [3]; [8] 4% | [3]; at 50.0 µM -3.3% | [4]; [7] 1% | [4]; [8] 7% | [4]; at 50.0 µM 39.2% | [5]; [7] -5% | [5]; [8] 1% | [5]; at 50.0 µM 6.1% | [6]; [7] -3% | [6]; [8] -2% | [6]; at 50.0 µM 17.1%

O=C(O)c1cc2ccc3cccc4ccc(c1)c2c34
inactive: [1]; [7] 4% | [2]; [7] 1% | [3]; [7] 3% | [4]; [7] -4% | [5]; [7] -3% | [6]; [7] 9%
active: [1]; [8] 93% | [1]; at 50.0 µM 80.3% | [2]; [8] 89% | [2]; at 50.0 µM 70.7% | [3]; [8] 94% | [3]; at 50.0 µM 87.3% | [4]; [8] 92% | [4]; at 50.0 µM 77.8% | [5]; [8] 90% | [5]; at 50.0 µM 88.4% | [6]; [8] 94% | [6]; at 50.0 µM 86%

O=C(c1ccccc1)C(Br)C(Br)c1ccc(Cl)c(Cl)c1 (centres undefined)
active: [1]; [8] 96% | [2]; [8] 98% | [3]; [7] 92% | [3]; [8] 97% | [4]; [8] 97% | [5]; [7] 87% | [5]; [8] 98% | [6]; [7] 73% | [6]; [8] 97% | [6]; at 50.0 µM 77.8%
inactive: [1]; [7] 67% | [1]; at 50.0 µM -8.65% | [2]; [7] 69% | [2]; at 50.0 µM 24.3% | [3]; at 50.0 µM 60.1% | [4]; [7] 39% | [4]; at 50.0 µM -16.2% | [5]; at 50.0 µM 13.1%

N#Cc1ccc([N+](=O)[O-])cc1C#N
active: [1]; [8] 97% | [1]; at 50.0 µM 99.2% | [2]; [8] 97% | [2]; at 50.0 µM 99.8% | [3]; [8] 98% | [3]; at 50.0 µM 99.6% | [4]; [8] 96% | [4]; at 50.0 µM 97.6% | [5]; [8] 98% | [5]; at 50.0 µM 97.6% | [6]; [8] 98% | [6]; at 50.0 µM 99.5%
inactive: [1]; [7] -155% | [2]; [7] -46% | [3]; [7] -56% | [4]; [7] -50% | [5]; [7] -66% | [6]; [7] -135%

O=C(O)c1c(-c2ccccc2)cc(-c2ccccc2)cc1-c1ccccc1
active: [1]; [7] 93% | [1]; [8] 98% | [1]; at 50.0 µM 99.1% | [2]; [7] 90% | [2]; [8] 98% | [2]; at 50.0 µM 99.2% | [3]; [7] 93% | [3]; [8] 99% | [3]; at 50.0 µM 99.3% | [4]; [7] 90% | [4]; [8] 98% | [4]; at 50.0 µM 97.8% | [5]; [7] 88% | [5]; [8] 95% | [5]; at 50.0 µM 98.2% | [6]; [7] 92% | [6]; [8] 98% | [6]; at 50.0 µM 98.9%

O=C1SC(c2ccccc2)=S=C1c1ccccc1
inactive: [1]; [7] 18% | [1]; [8] 28% | [1]; at 50.0 µM 40% | [2]; [7] 24% | [2]; [8] 39% | [2]; at 50.0 µM 46.8% | [3]; [7] 21% | [3]; [8] 44% | [3]; at 50.0 µM 37.4% | [4]; [7] 13% | [4]; [8] 13% | [4]; at 50.0 µM 24.6% | [5]; [7] 20% | [5]; [8] 54% | [5]; at 50.0 µM 13.8% | [6]; [7] 33% | [6]; [8] 38% | [6]; at 50.0 µM -25.4%

O=C(Nc1ccc(Cl)cc1)NS(=O)(=O)c1ccc2c(c1)CCC2
inactive: [1]; [7] -18% | [1]; [8] 35% | [1]; at 50.0 µM 59.2% | [2]; [7] -40% | [2]; [8] 16% | [2]; at 50.0 µM 39.4% | [3]; [7] -30% | [3]; [8] 57% | [3]; at 50.0 µM 69.8% | [4]; [7] -23% | [4]; [8] 38% | [4]; at 50.0 µM 59% | [5]; [7] -14% | [5]; [8] 62% | [5]; at 50.0 µM 30.4% | [6]; [7] -47% | [6]; [8] 27% | [6]; at 50.0 µM 45.6%

CC(=O)Oc1ccc(N2C(=O)C=CC2=O)cc1
active: [1]; [7] 86% | [1]; [8] 99% | [1]; at 50.0 µM 98.8% | [2]; [7] 81% | [2]; [8] 100% | [2]; at 50.0 µM 99.1% | [3]; [8] 99% | [4]; [8] 100% | [5]; [7] 87% | [5]; [8] 99% | [5]; at 50.0 µM 99% | [6]; [8] 100%
inactive: [3]; [7] 67% | [3]; at 50.0 µM 52% | [4]; [7] 56% | [4]; at 50.0 µM 54.2% | [6]; [7] 41% | [6]; at 50.0 µM 52.5%

CCC[N+]1=C(/C=C/c2cc(C)c3cccnc3c2O)C(C)(C)c2ccccc21
active: [1]; [8] 94% | [1]; at 50.0 µM 93.7% | [2]; [8] 95% | [2]; at 50.0 µM 90.3% | [3]; [8] 93% | [3]; at 50.0 µM 86.5% | [4]; [8] 90% | [4]; at 50.0 µM 81.8% | [5]; [8] 93% | [5]; at 50.0 µM 92% | [6]; [8] 93% | [6]; at 50.0 µM 93%
inactive: [1]; [7] 12% | [2]; [7] 27% | [3]; [7] 7% | [4]; [7] -7% | [5]; [7] 4% | [6]; [7] 19%

COC(=O)/C=C/c1cccc[n+]1[O-]
inactive: [1]; [7] 3% | [1]; [8] -6% | [1]; at 50.0 µM 44.6% | [2]; [7] 3% | [2]; [8] -4% | [2]; at 50.0 µM -2.85% | [3]; [7] 4% | [3]; [8] -6% | [3]; at 50.0 µM 0.55% | [4]; [7] 4% | [4]; [8] -15% | [4]; at 50.0 µM 54.8% | [5]; [7] 4% | [5]; [8] 0% | [5]; at 50.0 µM -4.4% | [6]; [7] -1% | [6]; [8] -11% | [6]; at 50.0 µM 17.8%

O=C1/C(=C\c2ccc(Cl)cc2Cl)Sc2scc(-c3ccc(O)c(O)c3)[n+]21
inactive: [1]; [7] 18% | [1]; [8] 55% | [2]; [7] 6% | [2]; [8] 67% | [3]; [7] 15% | [4]; [7] 1% | [4]; at 50.0 µM 46.5% | [5]; [7] -10% | [6]; [7] 28% | [6]; [8] 68%
active: [1]; at 50.0 µM 86.2% | [2]; at 50.0 µM 76.9% | [3]; [8] 71% | [3]; at 50.0 µM 97.8% | [4]; [8] 71% | [5]; [8] 81% | [5]; at 50.0 µM 85.7% | [6]; at 50.0 µM 91.8%

CCOC(=O)c1c(Cl)nnc(-c2ccccc2)c1-c1ccccc1
inactive: [1]; [7] 0% | [2]; [7] 1% | [3]; [7] -2% | [4]; [7] 1% | [5]; [7] 13% | [6]; [7] -1%
active: [1]; [8] 98% | [1]; at 50.0 µM 98.2% | [2]; [8] 99% | [2]; at 50.0 µM 96.2% | [3]; [8] 98% | [3]; at 50.0 µM 96.3% | [4]; [8] 97% | [4]; at 50.0 µM 92.3% | [5]; [8] 98% | [5]; at 50.0 µM 97.5% | [6]; [8] 98% | [6]; at 50.0 µM 98%
